For assay [1], the target named is T1, Aspartate--tRNA(Asp/Asn) ligase (Mycobacterium tuberculosis (strain ATCC 25618 / H37Rv)) (UniProt P9WFW3). Further: in the data most compounds retested in dose-response had high values.
T1 sequence (whole entry): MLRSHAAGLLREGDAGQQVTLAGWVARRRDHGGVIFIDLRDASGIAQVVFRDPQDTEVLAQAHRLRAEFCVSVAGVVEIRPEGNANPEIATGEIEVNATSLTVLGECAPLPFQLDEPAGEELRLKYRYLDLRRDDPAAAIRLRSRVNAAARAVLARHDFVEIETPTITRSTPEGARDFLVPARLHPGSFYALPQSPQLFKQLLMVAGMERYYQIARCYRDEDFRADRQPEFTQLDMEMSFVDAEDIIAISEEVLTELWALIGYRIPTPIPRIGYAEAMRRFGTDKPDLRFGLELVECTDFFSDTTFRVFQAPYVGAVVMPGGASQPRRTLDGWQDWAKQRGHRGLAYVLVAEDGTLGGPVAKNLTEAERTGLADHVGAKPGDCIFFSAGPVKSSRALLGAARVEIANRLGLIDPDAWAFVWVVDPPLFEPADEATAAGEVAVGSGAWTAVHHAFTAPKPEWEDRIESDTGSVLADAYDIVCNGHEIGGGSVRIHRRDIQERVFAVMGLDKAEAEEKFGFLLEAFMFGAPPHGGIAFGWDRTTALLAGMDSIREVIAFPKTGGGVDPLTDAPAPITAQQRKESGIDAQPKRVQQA
Put plainly: Assay for Asp RNA synthetase-1 from Mycobacterium tuberculosis. The assay is classed as functional. Particulars: 30 µM. Also noted: scale not given: direction of the effect not stated beside the values.

In assay [2] the target is Shiga toxin 2 (Escherichia coli O157:H7) (UniProt P09385+P09386). Put plainly: E. coli 0.157:H7 Shiga Toxin SOP - stx2 screening assay. The note with it: 30 µM. It counts as functional. The arrangement: scale not given: direction of the effect not stated beside the values.

For `CCCc1n[nH]c(C2CN(Cc3nnc(C4CC4)o3)CCO2)n1` (centres undefined), the values for the Percent Effect in assay [1] and in assay [2] were -8.48% and -20.6%, respectively.
With `CNC(=O)c1ccc(C2CN(C(=O)COC)CCO2)nc1` (centres undefined), the Percent Effect in assay [1] stood at 5.69%; in assay [2], 1.8%.
The corresponding values for `CCCN(CC1COc2ccccc2O1)C(=O)CCn1cncn1` (centres undefined) are -2.54% and 34.4%.
For `Cc1n[nH]c(C2CN(C(=O)c3ccco3)CCO2)n1` (centres undefined), in that order: 2.88% and 5.26%.
In the case of `CC(C)OCCCN1CCCC(c2nc3ccccc3n2C(C)C)C1` (centres undefined), the Percent Effect in assay [1] was 6.04%; in assay [2] it was -18.5%.
Take `O=C1NCCN1C1CCCN(Cc2coc(-c3ccc(F)cc3)n2)C1` (centres undefined): the Percent Effect in assay [1] was -2.94%; in assay [2], -27.1%.
The corresponding values for `COc1ccc(OC)c(C(O)CN2CC(n3cccn3)C2)c1` (centres undefined) are -0.9% and 21.2%.
The corresponding values for `COc1ccccc1OCC(=O)NS(=O)(=O)c1ccccc1F` are 0.814% and -7.18%.
For `CC(C)N(Cc1cccc(F)c1)Cc1nc2c(cnn2C)c(=O)[nH]1`, in that order: -5.3% and -0.112%.
With `Cn1nc(CNC(=O)C2CCCC2)cc1C1CC1`, the Percent Effect in assay [1] was 0.0146%; in assay [2], -25.7%.
Take `O=C(c1cccnc1)N1CCCC(c2cc(C(F)F)n3ncnc3n2)C1` (centres undefined): the Percent Effect in assay [1] was determined as 5.29%; in assay [2], 8.99%.
`CC(C)OCCN(C)C(C)c1cccc(S(N)(=O)=O)c1` (centres undefined): the results for the Percent Effect in assay [1] and in assay [2] were -3.29% and -16.4%, respectively.
For `Cc1ccc(OC2(C(=O)O)CCN(C(=O)c3nc(C)oc3C)CC2)cn1`, in that order: -2.19% and 0.158%.
For `Cc1nc(C)n(CC2CCCN2Cc2cscn2)n1` (centres undefined), in that order: -5.82% and 24.1%.
For `Cc1nc2cc(O)nn2c(C)c1CCC(=O)N(C)Cc1cscn1`, in that order: 8.09% and 4.66%.
Take `O=C(NCc1nnc2n1CCC2)N(Cc1ccco1)C1CC1`: the Percent Effect was 1.06% in assay [1] and -5.54% in assay [2].
For `CC(C)C1CN(C(=O)c2ccc(N3CCCC3)nc2)CCS1` (centres undefined), in that order: 12.9% and -43%.

The values are drawn from ChEMBL document CHEMBL3988442, “University of Dundee, Small-Polar-MMV Screening Library” (2021).
